In all, about 5,500 compounds went through this assay and about 2,000 (36%) were called active. Not shown: some 18% with an inconclusive outcome. Cut-off read from the data, not from the text of the source: active = normalized growth mostly below about 0.91 (no sharp cut-off); inconclusive = no clear call, values can overlap the other calls; inactive = mostly above about 0.92. This is one part of the list.
Experiment: chemical genetic growth profiling, strain panel (AID 1159580);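 note: tested at 20 µM; growth read once vehicle control cultures reached saturation at 30 °C; 1 = growth at the plate median or of vehicle wells; lower values mean less growth of the strain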
Conditions: growth OD
[1] = S. cerevisiae deletion strains, locus YAR019C, strain CDC15, active compounds read low
[2] = S. cerevisiae deletion strains, locus YBL105C, strain PKC1, active compounds read low
[3] = S. cerevisiae deletion strains, locus YBR135W, strain CKS1, active compounds read low
[4] = S. cerevisiae deletion strains, locus YBR136W, strain MEC1, active compounds read low
[5] = S. cerevisiae deletion strains, locus YBR160W, strain CDC28, active compounds read low
[6] = S. cerevisiae deletion strains, locus YDL017W, strain CDC7, active compounds read low
[7] = S. cerevisiae deletion strains, locus YDL028C, strain MPS1, active compounds read low
[8] = S. cerevisiae deletion strains, locus YDL101C, strain DUN1, active compounds read low
[9] = S. cerevisiae deletion strains, locus YDL108W, strain KIN28, active compounds read low
[10] = S. cerevisiae deletion strains, locus YDL132W, strain cdc53, active compounds read low
[11] = S. cerevisiae deletion strains, locus YDL214C, strain PRR2, active compounds read low
[12] = S. cerevisiae deletion strains, locus YDR052C, strain DBF4, active compounds read low
[13] = S. cerevisiae deletion strains, locus YDR054C, strain cdc34, active compounds read low
[14] = S. cerevisiae deletion strains, locus YDR226W, strain ADK1, active compounds read low
[15] = S. cerevisiae deletion strains, locus YDR477W, strain SNF1, active compounds read low
[16] = S. cerevisiae deletion strains, locus YER123W, strain YCK3, active compounds read low
[17] = S. cerevisiae deletion strains, locus YER133W, strain GLC7, active compounds read low
[18] = S. cerevisiae deletion strains, locus YFL009W, strain cdc4, active compounds read low
[19] = S. cerevisiae deletion strains, locus YFL029C, strain CAK1, active compounds read low
[20] = S. cerevisiae deletion strains, locus YFR003C, strain YPI1, active compounds read low
[21] = S. cerevisiae deletion strains, locus YFR019W, strain FAB1, active compounds read low
[22] = S. cerevisiae deletion strains, locus YFR028C, strain CDC14, active compounds read low
[23] = S. cerevisiae deletion strains, locus YGR040W, strain KSS1, active compounds read low
[24] = S. cerevisiae deletion strains, locus YGR052W, strain FMP48, active compounds read low
[25] = S. cerevisiae deletion strains, locus YGR092W, strain DBF2, active compounds read low
[26] = S. cerevisiae deletion strains, locus YHR030C, strain SLT2, active compounds read low
[27] = S. cerevisiae deletion strains, locus YHR079C, strain IRE1, active compounds read low
[28] = S. cerevisiae deletion strains, locus YHR082C, strain KSP1, active compounds read low
[29] = S. cerevisiae deletion strains, locus YHR205W, strain SCH9, active compounds read low
[30] = S. cerevisiae deletion strains, locus YIL147C, strain SLN1, active compounds read low
[31] = S. cerevisiae deletion strains, locus YJL095W, strain BCK1, active compounds read low
[32] = S. cerevisiae deletion strains, locus YJL128C, strain PBS2, active compounds read low
[33] = S. cerevisiae deletion strains, locus YJL157C, strain FAR1, active compounds read low
[34] = S. cerevisiae deletion strains, locus YJR016C, strain ILV3, active compounds read low
[35] = S. cerevisiae deletion strains, locus YJR066W, strain TOR1 (second series), active compounds read low
[36] = S. cerevisiae deletion strains, locus YJR066W, strain TOR1, active compounds read low
[37] = S. cerevisiae deletion strains, locus YKL048C, strain ELM1, active compounds read low
[38] = S. cerevisiae deletion strains, locus YKL067W, strain YNK1, active compounds read low
[39] = S. cerevisiae deletion strains, locus YKL101W, strain HSL1, active compounds read low
[40] = S. cerevisiae deletion strains, locus YKL193C, strain SDS22, active compounds read low
[41] = S. cerevisiae deletion strains, locus YKL203C, strain TOR2, active compounds read low
[42] = S. cerevisiae deletion strains, locus YLR113W, strain HOG1, active compounds read low
[43] = S. cerevisiae deletion strains, locus YLR133W, strain CKI1, active compounds read low
[44] = S. cerevisiae deletion strains, locus YLR403W, strain SFP1, active compounds read low
[45] = S. cerevisiae deletion strains, locus YML070W, strain DAK1, active compounds read low
[46] = S. cerevisiae deletion strains, locus YMR001C, strain CDC5, active compounds read low
[47] = S. cerevisiae deletion strains, locus YMR205C, strain PFK2 (second series), active compounds read low
[48] = S. cerevisiae deletion strains, locus YMR277W, strain FCP1, active compounds read low
[49] = S. cerevisiae deletion strains, locus YNL006W, strain LST8, active compounds read low
[50] = S. cerevisiae deletion strains, locus YNL020C, strain ARK1, active compounds read low
[51] = S. cerevisiae deletion strains, locus YNL161W, strain CBK1, active compounds read low
[52] = S. cerevisiae deletion strains, locus YNL183C, strain NPR1, active compounds read low
[53] = S. cerevisiae deletion strains, locus YNL207W, strain RIO2, active compounds read low
[54] = S. cerevisiae deletion strains, locus YNL222W, strain SSU72, active compounds read low
[55] = S. cerevisiae deletion strains, locus YNL307C, strain MCK1 (second series), active compounds read low
[56] = S. cerevisiae deletion strains, locus YOL078W, strain AVO1, active compounds read low
[57] = S. cerevisiae deletion strains, locus YOL136C, strain PFK27, active compounds read low
[58] = S. cerevisiae deletion strains, locus YOR061W, strain CKA2, active compounds read low
[59] = S. cerevisiae deletion strains, locus YOR119C, strain RIO1, active compounds read low
[60] = S. cerevisiae deletion strains, locus YOR231W, strain MKK1, active compounds read low
[61] = S. cerevisiae deletion strains, locus YOR329C, strain SCD5, active compounds read low
[62] = S. cerevisiae deletion strains, locus YPL031C, strain PHO85, active compounds read low
[63] = S. cerevisiae deletion strains, locus YPL153C, strain RAD53, active compounds read low
[64] = S. cerevisiae deletion strains, locus YPL204W, strain HRR25, active compounds read low
[65] = S. cerevisiae deletion strains, locus YPL209C, strain IPL1, active compounds read low
[66] = S. cerevisiae deletion strains, locus YPL256C, strain CLN2, active compounds read low
[67] = S. cerevisiae deletion strains, locus YPR025C, strain CCL1, active compounds read low
[68] = S. cerevisiae deletion strains, locus YPR106W, strain ISR1, active compounds read low
[69] = S. cerevisiae deletion strains, locus YPR111W, strain DBF20, active compounds read low
[70] = S. cerevisiae deletion strains, strain NNK1, active compounds read low
[71] = S. cerevisiae deletion strains, strain TSCII, active compounds read low

Measured: normalized growth

O=[N+]([O-])c1ccc2oc(C(O)c3cccc(Cl)c3)cc2c1 (stereo not drawn)
inactive: [1] 0.947 | [2] 0.948 | [3] 0.943 | [4] 0.957 | [5] 0.947 | [6] 0.949 | [7] 0.954 | [8] 0.937 | [9] 0.949 | [10] 0.936 | [11] 0.942 | [12] 0.953 | [13] 0.951 | [14] 0.952 | [15] 0.957 | [16] 0.94 | [17] 0.96 | [18] 0.945 | [19] 0.946 | [20] 0.948 | [21] 0.931 | [22] 0.949 | [23] 0.964 | [24] 1.05 | [25] 0.907 | [26] 1.08 | [27] 1.02 | [28] 1.06 | [29] 0.931 | [30] 0.96 | [31] 1.04 | [32] 0.91 | [33] 0.932 | [34] 0.954 | [35] 0.93 | [36] 1.09 | [37] 0.93 | [38] 0.942 | [39] 0.934 | [40] 0.946 | [41] 1.03 | [42] 0.893 | [43] 0.935 | [44] 0.939 | [45] 0.94 | [46] 0.945 | [47] 0.944 | [48] 0.952 | [49] 0.954 | [50] 0.929 | [51] 0.956 | [52] 1.04 | [53] 0.944 | [54] 0.947 | [55] 0.925 | [56] 0.946 | [57] 0.95 | [58] 0.922 | [59] 0.992 | [60] 1.01 | [61] 0.948 | [62] 0.953 | [63] 0.955 | [64] 0.954 | [65] 0.946 | [66] 0.996 | [67] 0.953 | [68] 0.961 | [69] 0.948 | [70] 0.934 | [71] 0.944

O=[N+]([O-])c1ccc2oc(C(O)c3ccc(-c4ccccc4)cc3)cc2c1 (stereo not drawn)
active: [26] 0.786
inactive: [1] 0.989 | [2] 0.976 | [3] 0.978 | [4] 0.975 | [5] 0.985 | [6] 0.979 | [7] 0.987 | [8] 0.975 | [9] 0.969 | [10] 0.996 | [11] 0.84 | [12] 0.982 | [13] 0.995 | [14] 0.999 | [15] 0.849 | [16] 0.805 | [17] 0.863 | [18] 1 | [19] 0.976 | [20] 0.984 | [21] 0.904 | [22] 0.997 | [23] 0.859 | [24] 0.926 | [25] 0.802 | [27] 0.896 | [28] 0.86 | [29] 0.967 | [30] 0.968 | [31] 0.905 | [32] 1.05 | [33] 0.822 | [34] 0.977 | [35] 0.751 | [36] 0.829 | [37] 0.979 | [38] 0.872 | [39] 0.982 | [40] 0.98 | [41] 0.924 | [42] 0.882 | [43] 0.877 | [44] 0.902 | [45] 0.835 | [46] 0.982 | [47] 0.882 | [48] 0.994 | [49] 0.987 | [50] 0.854 | [51] 0.984 | [52] 0.919 | [53] 0.979 | [54] 0.976 | [55] 0.936 | [56] 0.993 | [57] 0.849 | [58] 0.75 | [59] 0.904 | [60] 0.892 | [61] 0.985 | [62] 0.848 | [63] 0.821 | [64] 0.88 | [65] 0.977 | [66] 0.96 | [67] 0.985 | [68] 1 | [69] 1.03 | [70] 0.997 | [71] 0.987

O=C(c1ccc(-c2ccccc2)cc1)c1cc2cc([N+](=O)[O-])ccc2o1
inactive: S. cerevisiae deletion strains, locus YAL013W, strain DEP1, active compounds read low 1 | S. cerevisiae deletion strains, locus YBR229C, strain ROT2, active compounds read low 0.993 | [8] 1.02 | S. cerevisiae deletion strains, locus YDR150W, strain NUM1, active compounds read low 0.99 | S. cerevisiae deletion strains, locus YEL061C, strain CIN8, active compounds read low 1.01 | S. cerevisiae deletion strains, locus YGR078C, strain PAC10, active compounds read low 1.01 | [26] 1.01 | S. cerevisiae deletion strains, locus YHR087W, strain rtc3, active compounds read low 1.01 | S. cerevisiae deletion strains, locus YJR043C, strain POL32, active compounds read low 0.997 | S. cerevisiae deletion strains, locus YJR075W, strain HOC1, active compounds read low 1.03 | S. cerevisiae deletion strains, locus YKL190W, strain CNB1, active compounds read low 0.993 | S. cerevisiae deletion strains, locus YLR039C, strain RIC1, active compounds read low 0.986 | S. cerevisiae deletion strains, locus YLR058C, strain SHM2 (second series), active compounds read low 0.993 | S. cerevisiae deletion strains, locus YLR085C, strain ARP6, active compounds read low 1 | S. cerevisiae deletion strains, locus YLR262C, strain YPT6, active compounds read low 0.981 | S. cerevisiae deletion strains, locus YML094W, strain GIM5, active compounds read low 1.07 | S. cerevisiae deletion strains, locus YMR219W, strain ESC1, active compounds read low 1 | S. cerevisiae deletion strains, locus YMR263W, strain SAP30, active compounds read low 1.04 | S. cerevisiae deletion strains, locus YNL153C, strain GIM3, active compounds read low 1.01 | S. cerevisiae deletion strains, locus YNL298W, strain CLA4 (second series), active compounds read low 0.996 | S. cerevisiae deletion strains, locus YNL322C, strain KRE1, active compounds read low 1.01 | S. cerevisiae deletion strains, locus YNR030W, strain Alg12, active compounds read low 1 | S. cerevisiae deletion strains, locus YPL055C, strain LGE1, active compounds read low 1.01 | S. cerevisiae deletion strains, locus YPL241C, strain CIN2, active compounds read low 1.07 | S. cerevisiae deletion strains, locus YPR135W, strain CTF4, active compounds read low 1.12 | S. cerevisiae strains, strain wild type, active compounds read low 0.987
